Most compounds without a hit are left out; they make up all but 4.6% or so of the library.
D1 potentiator: potentiators of human D1 dopamine receptor; P21728; HEK293 TREx D1 cells, calcium flux, dopamine EC20 potentiation; potentiation, % at 10 µM; hit rate 0.036% among 360,000; in the data active means potentiation above about 30%
Target sequence (P21728 whole entry, looked up): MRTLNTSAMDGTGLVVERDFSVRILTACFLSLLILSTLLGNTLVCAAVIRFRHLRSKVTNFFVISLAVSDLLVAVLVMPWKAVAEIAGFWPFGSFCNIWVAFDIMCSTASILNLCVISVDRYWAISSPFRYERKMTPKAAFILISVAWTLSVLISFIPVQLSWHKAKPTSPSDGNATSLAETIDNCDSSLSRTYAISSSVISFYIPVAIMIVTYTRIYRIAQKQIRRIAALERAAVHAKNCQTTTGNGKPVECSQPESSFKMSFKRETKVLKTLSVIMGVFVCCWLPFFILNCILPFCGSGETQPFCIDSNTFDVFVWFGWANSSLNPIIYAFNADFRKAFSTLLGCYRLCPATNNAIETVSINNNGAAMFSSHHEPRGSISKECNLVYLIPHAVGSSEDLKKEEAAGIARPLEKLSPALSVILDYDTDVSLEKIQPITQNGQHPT
D1 agonist: human D1 receptor agonism; activation, % at 2 µM; HEK293 T-REx D1 cells, calcium flux, agonist mode; P21728; hit rate 1% among 360,000
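Inducible HEK293 T-REx D1 cells, force-coupled to calcium signalling, were plated at 4000 cells/well with tetracycline and held overnight at 30 C. After no-wash calcium dye loading, compound-evoked calcium rise over 180 s flagged agonists.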
D1 antag: human D1 dopamine receptor antagonism; P21728; HEK293 TREx D1 cells, calcium flux, dopamine EC80; stronger effect = lower value; activity change, negative = inhibition, % at 10 µM; hit rate 3.2% among 360,000; in the data active means activity change below about -30%
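Cells carrying a force-coupled, tetracycline-inducible human D1 receptor report calcium flux. Each well gets a 10 s baseline, compound with 180 s monitoring, then an EC80 dopamine stimulus with a second 180 s kinetic read.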
TRHR agonist: activates the human TRH receptor; P34981; TRHR cells, calcium flux fluo-8, FDSS agonist mode; activation, % at 2 µM; hit rate 0.18% among 360,000; AID 493084
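Read-out: compound-evoked intracellular calcium rise in TRHR cells, fluo-8 dye, kinetic FDSS fluorescence at 1 s/cycle following a 10-cycle baseline. Cells cultured overnight before dye loading (30 min–1.5 h, RT).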
TRHR PAM: allosteric enhancers of human TRH receptor; P34981; TRHR cells, fluo-8 calcium fluorescence, EC20 TRH enhancement; enhancement, % at 2 µM; hit rate 0.66% among 360,000; AID 493056; in the data active means enhancement above about 30%
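Enhancer read-out: after compound pinning and an initial kinetic agonist-mode read, an EC20 of TRH (10 nM final) was injected and fluo-8 calcium signal (Ex 480/Em 530) followed at 1 s/cycle for 100 cycles in TRHR-expressing cells.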
Numbers stand for hits; - = inactive; . = no result given. Unless noted, no stated cut-off is given here; in the data, active means activation above about 30%; inactive means the rest.

SMILES	D1 potentiator	D1 agonist	D1 antag	TRHR agonist	TRHR PAM
CCOC(=O)c1c(NC(=O)/C=C/c2ccc(C)cc2)sc(C(C)=O)c1C	-	-	-32	-	-
CCOc1ccc(NC(=O)CN2CCSc3ccc(S(=O)(=O)N4CCCC4)cc32)cc1	-	-	-	-	-
COc1ccc2[nH]cc(CCNC(=O)CCC3CCCCC3)c2c1	-	-	-42.5	-	-
CCCN(C(=O)CCNC(=O)c1ccc(Cl)cc1)c1c(N)n(Cc2ccccc2)c(=O)[nH]c1=O	.	-	-31.5	-	-
COc1cccc(C2=CC(c3ccc(N(C)C)cc3)n3nnnc3N2)c1 (stereo unspecified)	-	-	-36	-	-
Clc1ccc(CNc2cc(-c3ccccc3)nc3nncn23)cc1	-	-	-	-	-
Cc1csc(NC(=O)c2ccc(COc3ccccc3)o2)n1	-	-	-35	-	30
CCCCn1nc(C(=O)NCC(c2cccs2)N2CCOCC2)c2ccccc2c1=O (stereo unspecified)	.	-	-	-	-
CCN1CCN(Cc2c(O)ccc3c2O/C(=C\C=C\c2ccccc2OC)C3=O)CC1	-	112	-	33	-
NC(=O)[C@@H]1CCCN1Cc1nc(Cc2cccc(C(F)(F)F)c2)no1	-	-	-	-	-
Clc1ccc(CN2C3=NCCN3c3ccccc32)cc1Cl	-	34.6	-	-	-
CC(C)Oc1ccc(C(=O)N(Cc2ccc(N(C)C)cc2)Cc2ccco2)cc1	-	-	-	-	-
CCOc1ccc2c(c1)c(=O)c(C(=O)c1ccc(C)cc1)cn2Cc1ccccc1OC	-	-	-	-	-
CCSc1nnc(-c2sc3nnc(-c4ccccc4)c(-c4ccccc4)c3c2N)o1	-	109	-	64	-
O=C(COC(=O)C1CCC(=O)N1)Nc1cc(Cl)ccc1Cl (stereo unspecified)	-	-	-80	-	-
O=C(NCc1ccco1)/C(=C\c1ccccc1)NC(=O)c1ccccc1	.	-	-	-	-
CC(=O)c1ccc(NC(=O)CSc2nnc3c(n2)[nH]c2ccccc23)cc1	-	-	-36.7	-	-
Oc1cccc(/C=N\Nc2nncc(-c3ccccc3)n2)c1	-	-	-37	-	-
COc1ccc(C2C(C(=O)N3CCN(c4ccccc4F)CC3)c3ccccc3C(=O)N2C)cc1 (stereo unspecified)	-	-	-83	-	-
Cc1ccc(-c2nc3ccccc3n2C)o1	-	-	-	-	-
COc1cccc(C(=O)Nc2ccc3nc(SCCOc4ccccc4)sc3c2)c1	-	-	-	-	-
Cc1ccc(N(C)C(=O)c2cnc(N3CCOCC3)c3ccccc23)cc1C	-	-	-37	-	-
COc1ccc(/C=N/NC(=O)c2nnn(-c3nonc3N)c2-c2cccc(OC)c2)cc1	-	99	-	-	-
COc1ccc2c3c(c(=O)oc2c1)C1O[C@](c2ccsc2)(Cc2cc(C#N)ccc21)O3	-	-	-	-	-
COc1cccc(NC(=O)Cn2c(=O)n(CCCCC(=O)NCCc3ccccc3)c(=O)c3ccccc32)c1	-	-	-44	-	-
SMILES	D1 potentiator	D1 agonist	D1 antag	TRHR agonist	TRHR PAM
Cc1onc(-c2c(F)cccc2Cl)c1C(=O)NC(=S)Nc1c(C)n(C)n(-c2ccccc2)c1=O	-	-	-67	-	-
CC(C)(C)OC(=O)N(c1cccc2cccnc12)S(=O)(=O)c1ccccc1Br	-	-	-	-	-
O=C1CCCN1c1ncc(S(=O)(=O)c2ccc([N+](=O)[O-])cc2)s1	-	-	-47.0	-	-
CCc1nn2c(=O)cc(COC(=O)c3cccc(NC(=O)c4ccccc4C)c3)nc2s1	-	-	-	-	-
Cc1ccc(S(=O)(=O)N2CCC(=O)N(C(COC(=O)Nc3ccccc3)Cc3ccccc3)CC2)cc1 (stereo unspecified)	-	-	-	-	-
Cc1ccc(OCCOCCn2ccnc2)c(Br)c1	-	31	-55	-	-
Cc1ccc(NC(=O)c2cc(N3C(=O)C4CC=CCC4C3=O)ccc2N2CCOCC2)cc1Cl (stereo unspecified)	-	-	-	-	39
Cc1ccc(S(=O)(=O)c2nnn(CC(=O)Nc3ccccc3C)c2N)cc1	-	-	-	-	-
COc1ccc(C2=C/C(=C\c3ccccc3OC(C)=O)C(=O)O2)cc1	-	54	-	-	-
NS(=O)(=O)c1ccc(CCNC(=O)C2CCN(S(=O)(=O)c3c(Cl)cccc3Cl)CC2)cc1	-	-	-	-	36
CSc1ccc(CCNC(=O)C(C)n2nc(C)c3sc4ccccc4c3c2=O)cc1 (stereo unspecified)	-	-	-	-	-
CC(C)n1cc(CN2CCCC(C(=O)Nc3cccc(-c4cc5ccccc5[nH]4)c3)C2)cn1 (stereo unspecified)	-	30.4	-30.6	-	-
Cc1cc(-c2ccc(C)c(S(=O)(=O)Nc3ccccc3C(F)(F)F)c2)on1	-	-	-36	-	-
COc1cc(Cl)c(C)cc1NC(=O)C(OC(=O)CNC(=O)c1ccccc1)c1ccccc1 (stereo unspecified)	-	-	-	-	-
CC(=O)OC1COC(N2CCc3ccccc32)C(OC(C)=O)C1OC(C)=O (stereo unspecified)	-	-	-	-	36
CC(=O)c1cccc(NC(=O)c2c(N3CCCC3=O)c3cc(F)ccc3n2C)c1	-	-	-	-	-
CCOC(=O)c1cn(Cc2ccc(C)cc2)nn1	-	-	-	-	-
COc1ccc(S(=O)(=O)N2CCC(C(=O)NCCC3=CCCCC3)CC2)cc1OC	-	-	-43	-	-
O=C1CSC(c2ccccn2)N1c1ccc(Cl)c(Cl)c1 (stereo unspecified)	-	-	-	-	-
Cc1cc(C)c(S(=O)(=O)NCCc2sc3nc(-c4ccc(F)cc4)nn3c2C)c(C)c1	-	-	.	-	-
CCOC(=O)c1c(NC(=O)CSc2nc3ccc(C)cc3[nH]2)sc2c1CC(C)(C)NC2(C)C	-	48.1	-	-	-
CCCc1cc(=O)[nH]c2nnc(SCC(=O)N3CC(C)OC(C)C3)n12 (stereo unspecified)	-	-	-65	-	-
O=C(CCCc1nc2ccccc2s1)NCc1ccccc1F	-	-	-42.3	-	-
CCC(=O)NC(=S)Nc1ccc(NC(=O)c2ccccc2[N+](=O)[O-])cc1	-	-	-	-	-
CCOC(=O)c1c(-c2cccs2)csc1NC(C)=O	-	-	-	-	-
SMILES	D1 potentiator	D1 agonist	D1 antag	TRHR agonist	TRHR PAM
Cc1nnc(N2C(=O)C(O)=C(C(=O)c3ccco3)C2c2ccc(C(C)(C)C)cc2)s1 (stereo unspecified)	-	-	-	-	-
CSc1nc(-c2ccco2)nn1C(=O)c1ccccc1	-	-	-	-	-
COc1ccnc(N2CCN(c3ccc(Cl)cc3)CC2)c1C#N	-	-	-31	-	-
CCCCCn1c(=O)[nH]c2cc(C(=O)NC(C)CC)ccc2c1=O (stereo unspecified)	-	-	-	-	-
Cc1ccc(NC(=O)N(Cc2ccco2)Cc2cc3cc(C)cc(C)c3nc2Cl)cc1	-	-	-	-	-
Cc1ccc2[nH]c3c(=O)n(CC(=O)N4CCCC(C)C4)ncc3c2c1 (stereo unspecified)	-	-	-	-	-

Compound activity as filed in PubChem.
